Results as given in PubChem BioAssay (EPA / NIEHS).
Active and inactive are the calls of the source. Rule for the calls: active = hit-call score of the fitted dose curve at least 0.9, where 1 is the maximum; inactive = score below 0.9.

Key:
[1] = read-out: Human Leukocyte Antigen - DR isotype (HLADR), HLA-DRA (gene 3122); test: BSK_BE3C_HLADR: BioMAP Diversity Plus: BE3C Assay for Human Leukocyte Antigen - DR isotype (HLADR) Biomarker Activity (AID 2283032); conditions: primary human bronchial epithelial cells; actives raise or lower the signal
Outline: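 Primary human bronchial epithelial cells (BE3C); 24 h chemical exposure; HLA-DR by ELISA; bidirectional curve fit vs DMSO baseline.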

[2] = read-out: Monokine induced gamma interferon (MIG), CXCL9 (gene 4283); test: BSK_BE3C_MIG: BioMAP Diversity Plus: BE3C Assay for Monokine induced gamma interferon (MIG) Biomarker Activity (AID 2283035); conditions: primary human bronchial epithelial cells; actives raise or lower the signal
Outline: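 Dose cells (human primary bronchial epithelial), incubate 24 h, quantify MIG by ELISA, then fit concentration–response in both directions relative to DMSO control.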

[3] = read-out: Transforming growth factor beta 1 (TGFb1), TGFB1 (gene 7040); test: BSK_BE3C_TGFb1: BioMAP Diversity Plus: BE3C Assay for Transforming growth factor beta 1 (TGFb1) Biomarker Activity (AID 2283036); conditions: primary human bronchial epithelial cells; actives raise or lower the signal
Outline: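 Read-out: ELISA for TGF-b1 in primary human bronchial epithelial cultures, 24 h post-dose. Bidirectional curve fitting vs DMSO control; gain or loss of signal both scored.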

[4] = read-out: Plasminogen activator inhibitor-1 (PAI1), SERPINE1 (gene 5054); test: BSK_BE3C_PAI1: BioMAP Diversity Plus: BE3C Assay for Plasminogen activator inhibitor-1 (PAI1) Biomarker Activity (AID 2283037); conditions: primary human bronchial epithelial cells; actives raise or lower the signal
Outline: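 ELISA read-out of PAI-1 from human bronchial epithelial primary cells, 24 h post-dosing; bidirectional curve fit vs DMSO baseline, gain or loss of signal scored.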

[5] = read-out: Urokinase-type plasminogen activator receptor (uPAR), PLAUR (gene 5329); test: BSK_BE3C_uPAR: BioMAP Diversity Plus: BE3C Assay for Urokinase-type plasminogen activator receptor (uPAR) Biomarker Activity (AID 2283039); conditions: primary human bronchial epithelial cells; actives raise or lower the signal;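 note: uPAR protein level measured by ELISA on the cells; cells exposed to compound for one day before measurement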
Outline: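 ELISA readout of uPAR on human lung primary bronchial epithelial cells, 24 h post-dosing. Bidirectional curve fit relative to DMSO vehicle baseline; gain or loss of signal both scored.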

[6] = read-out: Interleukin-6 (IL6), IL6 (gene 3569); test: BSK_CASM3C_IL6: BioMAP Diversity Plus: CASM3C Assay for Interleukin-6 (IL6) Biomarker Activity for (AID 2283040); conditions: primary human coronary artery smooth muscle cells; actives raise or lower the signal
[7] = read-out: Tissue plasminogen activator (tPA), PLAT (gene 5327); test: BSK_BE3C_tPA: BioMAP Diversity Plus: BE3C Assay for Tissue plasminogen activator (tPA) Biomarker Activity (AID 2283041); conditions: primary human bronchial epithelial cells; actives raise or lower the signal
Outline: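 ELISA read-out of tPA on human primary bronchial epithelial cells, 24 h post-dosing; bidirectional fit vs DMSO negative control/baseline.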

[8] = read-out: Interleukin-8 (IL8), CXCL8 (gene 3576); test: BSK_CASM3C_IL8: BioMAP Diversity Plus: CASM3C Assay for Interleukin-8 (IL8) Biomarker Activity (AID 2283042); conditions: primary human coronary artery smooth muscle cells; actives raise or lower the signal;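 note: IL-8 protein level quantified by ELISA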
[9] = read-out: Human Leukocyte Antigen - DR isotype (HLADR), HLA-DRA (gene 3122); test: BSK_CASM3C_HLADR: BioMAP Diversity Plus: CASM3C Assay for Human Leukocyte Antigen - DR isotype (HLADR) Biomarker Activity (AID 2283043); conditions: primary human coronary artery smooth muscle cells; actives raise or lower the signal;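 note: cell-surface HLA-DR protein level quantified by ELISA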
[10] = read-out: Macrophage colony-stimulating factor (MCSF), CSF1 (gene 1435); test: BSK_CASM3C_MCSF: BioMAP Diversity Plus: CASM3C Assay for Macrophage colony-stimulating factor (MCSF) Biomarker Activity (AID 2283044); conditions: primary human coronary artery smooth muscle cells; actives raise or lower the signal;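 note: M-CSF protein amount quantified by ELISA after 24 h exposure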
[11] = read-out: Low-density lipoprotein receptor (LDLR), LDLR (gene 3949); test: BSK_CASM3C_LDLR: BioMAP Diversity Plus: CASM3C Assay for Low-density lipoprotein receptor (LDLR) Biomarker Activity (AID 2283045); conditions: primary human coronary artery smooth muscle cells; actives raise or lower the signal;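 note: LDLR protein level on the cell surface quantified by ELISA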
[12] = read-out: Monocyte Chemoattractant Protein-1 (MCP1), CCL2 (gene 6347); test: BSK_CASM3C_MCP1: BioMAP Diversity Plus: CASM3C Assay for Monocyte Chemoattractant Protein-1 (MCP1) Biomarker Activity (AID 2283046); conditions: primary human coronary artery smooth muscle cells; actives raise or lower the signal;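 note: MCP-1 level quantified by ELISA 24 h after dosing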
[13] = BSK_CASM3C_Proliferation: Cell Proliferation Assessment in the BioMAP Diversity Plus: CASM3C Assay (AID 2283047); conditions: primary human coronary artery smooth muscle cells;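 note: sulforhodamine B total protein stain as relative cell number at 560 nm; sub-confluent cells exposed 48 h before staining; fitted both ways against DMSO so gain or loss of cell number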
[14] = read-out: Monokine induced gamma interferon (MIG), CXCL9 (gene 4283); test: BSK_CASM3C_MIG: BioMAP Diversity Plus: CASM3C Assay for Monokine induced gamma interferon (MIG) Biomarker Activity (AID 2283048); conditions: primary human coronary artery smooth muscle cells; actives raise or lower the signal;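 note: MIG protein level measured by ELISA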
[15] = read-out: serum amyloid A (SAA), SAA1 (gene 6288); test: BSK_CASM3C_SAA: BioMAP Diversity Plus: CASM3C Assay for serum amyloid A (SAA) Biomarker Activity (AID 2283049); conditions: primary human coronary artery smooth muscle cells; actives raise or lower the signal;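 note: SAA protein level quantified by ELISA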
[16] = BSK_CASM3C_SRB: Viability Assessment in the BioMAP Diversity Plus: CASM3C Assay (AID 2283050); conditions: primary human coronary artery smooth muscle cells;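 note: total protein by SRB staining as cytotoxicity measure in parallel cultures; cells exposed to compound for 24 h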
[17] = read-out: Thrombomodulin, THBD (gene 7056); test: BSK_CASM3C_Thrombomodulin: BioMAP Diversity Plus: CASM3C Assay for Thrombomodulin Biomarker Activity (AID 2283051); conditions: primary human coronary artery smooth muscle cells; actives raise or lower the signal;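 note: thrombomodulin protein level measured by ELISA 24 h after dosing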
[18] = read-out: Interferon-gamma inducible Protein 10 (IP10), CXCL10 (gene 3627); test: BSK_BE3C_IP10: BioMAP Diversity Plus: BE3C Assay for Interferon-gamma inducible Protein 10 (IP10) Biomarker Activity (AID 2283034); conditions: primary human bronchial epithelial cells; actives raise or lower the signal
Outline: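 ELISA readout of IP-10 in BE3C system: primary human bronchial epithelial cells, 24 h post-dosing; bidirectional curve fit vs DMSO baseline.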

[19] = read-out: urokinase plasminogen activator (uPA), PLAU (gene 5328); test: BSK_BE3C_uPA: BioMAP Diversity Plus: BE3C Assay for urokinase plasminogen activator (uPA) Biomarker Activity (AID 2283038); conditions: primary human bronchial epithelial cells; actives raise or lower the signal;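 note: uPA protein level quantified by ELISA in cell cultures; uPA read one day after compound addition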
Outline: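 Primary human bronchial epithelial cells, uPA measured by ELISA 24 h after dosing. Bidirectional change relative to DMSO; cytotoxicity checked in parallel cultures by sulforhodamine B total-protein staining.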

Measured: AC50

CCOC(=O)CCN(SN(C)C(=O)Oc1cccc2c1OC(C)(C)C2)C(C)C
active: [9] 12.2 µM | [10] 20 µM | [13] 20 µM
not listed: [18] | [19]
inactive: all other assays above

CCCCCCCCCCCCN(C)C
active: [11] 26.7 µM
not listed: [19]
inactive: all other assays above

CCOP(=O)(OCC)OC(=CCl)c1ccc(Cl)cc1Cl
active: [9] 33.4 µM | [10] 31.7 µM | [11] 28.3 µM | [12] 28 µM | [13] 28.5 µM | [15] 29.6 µM | [16] 29.5 µM
inactive: all other assays above

CN(C)C(=S)S
active: [1] 25.1 µM | [2] 23.1 µM | [3] 20 µM | [7] 9.34 µM | [13] 0.791 µM
not listed: [18] | [19]
inactive: all other assays above
